The source made the active and inactive calls. The calls were made as follows: active = hit-call score of the fitted dose curve at least 0.9, where 1 is the maximum; inactive = score below 0.9.

Read-out in the assay: Macrophage colony-stimulating factor (MCSF), CSF1 (gene 1435)
As to the kind of experiment: BSK_LPS_MCSF: BioMAP Diversity Plus: LPS Assay for Macrophage colony-stimulating factor (MCSF) Biomarker Activity (AID 2283083). To be noted: primary human HUVEC with PBMC; actives raise or lower the signal. In short, it runs like this: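 HUVEC + PBMC co-culture (human primary), 24 h post-dose; M-CSF by ELISA; gain/loss of signal fitted bidirectionally vs DMSO baseline.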
With `NC(=O)N1c2ccccc2C=Cc2ccccc21`, the result was inactive.
Under `c1ccc2c(c1)-c1cccc3c1c-2cc1ccccc13` stands “inactive”; under `CCOc1ccc2[nH]cc(C(=O)NCc3ccccc3)c(=O)c2n1`, “inactive”; under `CCc1ccc(O)c(C(C)(C)C)c1`, “inactive”.
On to `CCc1cccc(CC)c1N`, for which the outcome was inactive.
With `FC(F)=C(F)C(F)(F)C(F)(F)C(F)(F)C(F)(F)C(F)(F)C(F)(F)F`, the result was inactive.
Under `NNC(=O)c1ccncc1` stands “inactive”; under `OC[C@H]1O[C@@H]2O[C@H]3[C@H](O)[C@@H](O)[C@@H](O[C@H]4[C@H](O)[C@@H](O)[C@@H](O[C@H]5[C@H](O)[C@@H](O)[C@@H](O[C@H]6[C@H](O)[C@@H](O)[C@@H](O[C@H]7[C@H](O)[C@@H](O)[C@@H](O[C@H]1[C@H](O)[C@H]2O)O[C@@H]7CO)O[C@@H]6CO)O[C@@H]5CO)O[C@@H]4CO)O[C@@H]3CO`, “inactive”.
As to `CCCCCCCC1CCC(=O)O1` (stereo not given), the outcome was inactive.
For the compound `OCC(CO)(CO)CO`, the outcome was inactive.
